In all, about 5,500 compounds went through this assay and about 2,000 (36%) were called active. Roughly 18% stayed inconclusive and do not appear here. No stated cut-off is given here; in the data, active means normalized growth mostly below about 0.91 (no sharp cut-off); inconclusive means no clear call, values can overlap the other calls; inactive means mostly above about 0.92. Some of the results follow.
Experiment: chemical genetic growth profiling, strain panel (AID 1159580);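 further: tested at 20 µM; growth read once vehicle control cultures reached saturation at 30 °C; 1 = growth at the plate median or of vehicle wells; lower values mean less growth of the strain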
Settings: growth OD

Measured: normalized growth

CC(=O)OCC(=O)[C@@]1(O)[C@H](OC(C)=O)CC2C3CCC4=CC(=O)C=C[C@]4(C)[C@@]3(F)[C@@H](O)C[C@@]21C (some centres not stated)
inactive: S. cerevisiae deletion strains, locus YJR066W, strain TOR1, active compounds read low 0.935 | S. cerevisiae deletion strains, locus YKL009W, strain mrt4, active compounds read low 0.993 | S. cerevisiae deletion strains, locus YKL068W, active compounds read low 0.994 | S. cerevisiae deletion strains, locus YKL085W, strain MDH1 (second series), active compounds read low 1 | S. cerevisiae deletion strains, locus YKL085W, strain MDH1, active compounds read low 1 | S. cerevisiae deletion strains, locus YKL160W, strain elf1, active compounds read low 1.02 | S. cerevisiae deletion strains, locus YKL190W, strain CNB1, active compounds read low 0.996 | S. cerevisiae deletion strains, locus YKR001C, strain vps1, active compounds read low 0.999 | S. cerevisiae deletion strains, locus YKR026C, strain gcn3, active compounds read low 0.993 | S. cerevisiae deletion strains, locus YKR091W, strain srl3, active compounds read low 0.986 | S. cerevisiae deletion strains, locus YLL001W, strain dnm1, active compounds read low 1.03 | S. cerevisiae deletion strains, locus YLL026W, active compounds read low 1 | S. cerevisiae deletion strains, locus YLL041C, strain sdh2, active compounds read low 0.985 | S. cerevisiae deletion strains, locus YLR027C, strain aat2, active compounds read low 1.01 | S. cerevisiae deletion strains, locus YLR039C, strain RIC1, active compounds read low 0.995 | S. cerevisiae deletion strains, locus YLR058C, strain SHM2, active compounds read low 0.98 | S. cerevisiae deletion strains, locus YLR102C, strain apc9, active compounds read low 0.999 | S. cerevisiae deletion strains, locus YLR113W, strain HOG1, active compounds read low 0.98 | S. cerevisiae deletion strains, locus YLR221C, strain rsa3, active compounds read low 0.956 | S. cerevisiae deletion strains, locus YLR258W, strain gsy2, active compounds read low 0.982 | S. cerevisiae deletion strains, locus YLR262C, strain YPT6 (second series), active compounds read low 1.01 | S. cerevisiae deletion strains, locus YLR262C, strain YPT6, active compounds read low 0.974 | S. cerevisiae deletion strains, locus YLR268W, strain sec22, active compounds read low 1.06 | S. cerevisiae deletion strains, locus YLR320W, strain mms22, active compounds read low 0.97 | S. cerevisiae deletion strains, locus YLR330W, strain CHS5, active compounds read low 0.993 | S. cerevisiae deletion strains, locus YLR342W, strain FKS1 (second series), active compounds read low 1.01 | S. cerevisiae deletion strains, locus YLR342W, strain FKS1, active compounds read low 1.02 | S. cerevisiae deletion strains, locus YLR357W, strain rsc2, active compounds read low 0.974 | S. cerevisiae deletion strains, locus YLR370C, strain arc18, active compounds read low 0.99 | S. cerevisiae deletion strains, locus YLR371W, strain rom2, active compounds read low 0.983 | S. cerevisiae deletion strains, locus YLR384C, strain iki3, active compounds read low 0.996 | S. cerevisiae deletion strains, locus YLR418C, strain cdc73, active compounds read low 1 | S. cerevisiae deletion strains, locus YML016C, strain PPZ1, active compounds read low 0.996 | S. cerevisiae deletion strains, locus YML032C, strain rad52, active compounds read low 1.01 | S. cerevisiae deletion strains, locus YML120C, strain ndi1, active compounds read low 1 | S. cerevisiae deletion strains, locus YML124C, strain tub3, active compounds read low 0.991 | S. cerevisiae deletion strains, locus YMR058W, strain fet3, active compounds read low 0.991 | S. cerevisiae deletion strains, locus YMR078C, strain ctf18, active compounds read low 0.987 | S. cerevisiae deletion strains, locus YMR125W, strain sto1, active compounds read low 0.983 | S. cerevisiae deletion strains, locus YMR129W, active compounds read low 0.967 | S. cerevisiae deletion strains, locus YMR205C, strain PFK2, active compounds read low 1.02 | S. cerevisiae deletion strains, locus YMR223W, strain ubp8, active compounds read low 0.98 | S. cerevisiae deletion strains, locus YMR231W, strain pep5, active compounds read low 1 | S. cerevisiae deletion strains, locus YMR263W, strain SAP30, active compounds read low 0.991 | S. cerevisiae deletion strains, locus YMR307W, strain GAS1, active compounds read low 1 | S. cerevisiae deletion strains, locus YNL067W, strain RPL9B, active compounds read low 0.998 | S. cerevisiae deletion strains, locus YNL071W, strain lat1, active compounds read low 0.974 | S. cerevisiae deletion strains, locus YNL183C, strain NPR1, active compounds read low 0.949 | S. cerevisiae deletion strains, locus YNL209W, strain ssb2, active compounds read low 0.986 | S. cerevisiae deletion strains, locus YNL233W, strain BNI4, active compounds read low 0.986 | S. cerevisiae deletion strains, locus YNL248C, strain rpa49, active compounds read low 0.937 | S. cerevisiae deletion strains, locus YNL250W, strain rad50, active compounds read low 0.985 | S. cerevisiae deletion strains, locus YNL271C, strain bni1, active compounds read low 0.997 | S. cerevisiae deletion strains, locus YNL298W, strain CLA4, active compounds read low 1 | S. cerevisiae deletion strains, locus YNL307C, strain MCK1, active compounds read low 0.998 | S. cerevisiae deletion strains, locus YNL322C, strain KRE1 (second series), active compounds read low 0.998 | S. cerevisiae deletion strains, locus YNR049C, strain mso1, active compounds read low 0.979 | S. cerevisiae deletion strains, locus YNR052C, strain pop2, active compounds read low 1 | S. cerevisiae deletion strains, locus YOL006C, strain TOP1, active compounds read low 0.959 | S. cerevisiae deletion strains, locus YOL012C, strain htz1 1.14 | S. cerevisiae deletion strains, locus YOL147C, strain pex11, active compounds read low 0.994 | S. cerevisiae deletion strains, locus YOR001W, strain rrp6, active compounds read low 1 | S. cerevisiae deletion strains, locus YOR061W, strain CKA2, active compounds read low 0.963 | S. cerevisiae deletion strains, locus YOR069W, strain VPS5, active compounds read low 0.993 | S. cerevisiae deletion strains, locus YOR070C, strain gyp1, active compounds read low 0.989 | S. cerevisiae deletion strains, locus YOR080W, strain dia2, active compounds read low 0.997 | S. cerevisiae deletion strains, locus YOR083W, strain WHI5, active compounds read low 1.01 | S. cerevisiae deletion strains, locus YOR106W, strain vam3, active compounds read low 1.02 | S. cerevisiae deletion strains, locus YOR136W, strain idh2, active compounds read low 0.981 | S. cerevisiae deletion strains, locus YOR144C, strain elg1, active compounds read low 0.998 | S. cerevisiae deletion strains, locus YOR184W, strain ser1, active compounds read low 0.986 | S. cerevisiae deletion strains, locus YOR231W, strain MKK1, active compounds read low 0.982 | S. cerevisiae deletion strains, locus YOR265W, strain rbl2, active compounds read low 0.982 | S. cerevisiae deletion strains, locus YOR270C, strain vph1, active compounds read low 0.973 | S. cerevisiae deletion strains, locus YOR290C, strain snf2, active compounds read low 0.952 | S. cerevisiae deletion strains, locus YOR316C, strain cot1, active compounds read low 0.993 | S. cerevisiae deletion strains, locus YPL051W, strain arl3, active compounds read low 1.01 | S. cerevisiae deletion strains, locus YPL078C, strain atp4, active compounds read low 1.02 | S. cerevisiae deletion strains, locus YPL106C, strain sse1, active compounds read low 0.982 | S. cerevisiae deletion strains, locus YPL240C, strain hsp82, active compounds read low 1 | S. cerevisiae deletion strains, locus YPL256C, strain CLN2, active compounds read low 0.969 | S. cerevisiae deletion strains, locus YPR119W, strain clb2, active compounds read low 0.998 | S. cerevisiae deletion strains, locus YPR141C, strain kar3, active compounds read low 0.982 | S. cerevisiae deletion strains, locus YPR163C, strain tif3, active compounds read low 0.985 | S. cerevisiae deletion strains, locus YPR167C, strain met16, active compounds read low 0.992 | S. cerevisiae deletion strains, strain wtn01, active compounds read low 1 | S. cerevisiae strains, strain wild type, active compounds read low 0.983
